Holding throughout (assay type): functional
The target of experiment [1] is Solute carrier family 2, facilitated glucose transporter member 1 (Homo sapiens) (UniProt P11166). The experiment in a line: ST_JUDE_LEISH: Cytotoxicity at 2uM final concentration against transgenic Leishmania Mexicana promastigotes LmGLUT1 that are glucose transport deficient and complemented with the human glucose transporter GLUT1. Activity is measured by DNA content using SYBR green in vitro.

Experiment [2] deals with Hexose transporter 1 (Plasmodium falciparum) (UniProt O97467). The experiment in a line: ST_JUDE_LEISH: Cytotoxicity at 2uM final concentration against transgenic Leishmania Mexicana promastigotes LmPfHT that are glucose transport deficient and complemented with the Plasmodium falciparum hexose transporter. Activity is measured by DNA content using SYBR green in vitro.
The target in experiment [3] is Glucose transporter (Leishmania mexicana) (UniProt O61059). Briefly: ST_JUDE_LEISH: Cytotoxicity at 2uM final concentration against transgenic Leishmania Mexicana promastigotes LmGT2 that are glucose transport deficient and complemented with the L. Mexicana glucose transporter 2. Activity is measured by DNA content using SYBR green in vitro.

Sequence of Solute carrier family 2, facilitated glucose transporter member 1 (Homo sapiens) (P11166 whole entry): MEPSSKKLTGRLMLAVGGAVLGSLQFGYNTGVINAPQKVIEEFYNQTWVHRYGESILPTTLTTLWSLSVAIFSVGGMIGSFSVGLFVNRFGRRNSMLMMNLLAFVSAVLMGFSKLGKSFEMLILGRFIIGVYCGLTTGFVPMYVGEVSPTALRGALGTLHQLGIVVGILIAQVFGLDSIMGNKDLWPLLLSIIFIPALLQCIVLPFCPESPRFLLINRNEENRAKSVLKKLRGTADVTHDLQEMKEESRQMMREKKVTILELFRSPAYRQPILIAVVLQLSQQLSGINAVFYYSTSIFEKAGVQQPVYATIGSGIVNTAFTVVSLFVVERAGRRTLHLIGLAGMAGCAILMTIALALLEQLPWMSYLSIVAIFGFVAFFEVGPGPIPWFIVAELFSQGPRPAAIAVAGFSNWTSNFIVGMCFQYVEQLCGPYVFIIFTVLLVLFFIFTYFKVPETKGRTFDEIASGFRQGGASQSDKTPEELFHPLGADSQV

A word on the inhibition: it is the relative decrease from the control value, in per cent. As to `O=C(Nc1ccc(Cl)cc1)c1ccc(CN2CCCN(Cc3ccc(F)cc3)CC2)cc1`, the values for the inhibition in experiment [1], in experiment [2] and in experiment [3] were 5.91%, 1.23% and 0.03%, respectively.
As to `OCCN1CCN(Cc2cccc(-c3cccc(-c4nc5cc(F)ccc5[nH]4)c3)c2)CC1`, the inhibition in experiment [1] is 0.05%; in experiment [2] it was 1.75%; in experiment [3], -0.17%.
`Cc1csc(-c2nc(NCCc3c(C)noc3C)ncc2-c2ccsc2)n1`: the inhibition in experiment [1] was 8.17%; in experiment [2], 11.5%; in experiment [3], 10.2%.
Taken in the same sequence, the figures for `COc1cc(CCNCC(O)c2ccc([N+](=O)[O-])c(OCc3ccccc3)c2)cc(OC)c1OC` (centres undefined) were -0.46%, 1.28% and 0.48%.
Take `CC(C)N(Cc1ccccc1)C(=O)CN1C(=O)COc2ccc(S(=O)(=O)N3CCCCCC3)cc21`: the inhibition in experiment [1] was 4.92%; in experiment [2], 1.02%; in experiment [3], 10.5%.
As to `COc1cc(Cc2cnc(N)nc2N)ccc1OCC(=O)Nc1ccc(C)cc1`, the results for the inhibition in experiment [1], in experiment [2] and in experiment [3] were 8.4%, 9.26% and 8.92%, respectively.
For `CCOc1cc(C=NNc2nc(C)cc(-n3nc(C)cc3C)n2)ccc1O`, in that order: 1.32%, -0.22% and 3.45%.
With `N#Cc1ccc2c(c1)CN(CCC1CCC(NC(=O)c3cc4cnccc4[nH]3)CC1)CC2` (centres undefined), the inhibition in experiment [1] is 5.36%; in experiment [2] it was 3.42%; in experiment [3] it was 3.7%.
For `Cc1cnc(C(=O)Nc2ccc3c(c2)CCCN(Cc2c[nH]c4cnccc24)C3)cn1`, in that order: 11.1%, 11.4% and 9.32%.
For `COc1ccc2nc(-c3ccccc3)cc(N/N=C/c3ccc([N+](=O)[O-])o3)c2c1`, in that order: 15.9%, 10.5% and 10.3%.
Turning to `CC(=NNC(S)=NCc1ccco1)c1ccccn1`, the values for the inhibition in experiment [1], in experiment [2] and in experiment [3] were 1.7%, 1.81% and 1.16%, respectively.
For `NC(=O)c1ccc(NCC(=O)Nc2cccc(-c3cccc(-c4nc5cc(C(F)(F)F)ccc5[nH]4)c3)c2)cc1`, in that order: 3.23%, 3.6% and 1.91%.
Regarding `CN1C(=CC(=O)NC(=O)c2ccccc2)C(C)(C)c2ccccc21`, the inhibition was found to be 0.52% in experiment [1], 0.41% in experiment [2] and 0.4% in experiment [3].

For the origin of these results see ChEMBL document CHEMBL3433997, “St. Jude Leishmania screening dataset” (2016).
